The source made the active and inactive calls.
What was measured:
[1] = system: Plasmodium falciparum Sir2 (PF13_0152, Sir2A); experiment: pfSir2 binders on small-molecule microarrays, primary screen, biochemical, small-molecule microarray, 635 nm fluorescence (AID 1098); settings: small-molecule microarray binding, fluorescence 635 nm; higher = more signal;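 further: score merges spot fluorescence intensity with its signal-to-noise ratio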
[2] = small-molecule microarray binders of probe aDKK1, primary screen, biochemical, biotinylated probe, 635/667 nm fluorescence (AID 1099); settings: higher = more signal;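 further: score merges 667nm spot fluorescence with signal to noise across triplicate slides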
[3] = small-molecule microarray binders of probe aCHRDL2, primary screen, biochemical, biotinylated probe, 635/667 nm fluorescence (AID 1100); settings: higher = more signal
[4] = splicing luciferase reporter signal modulators, primary screen, spliceosome inhibition project, cell-based, HEK293, splice +/- reporter (AID 1101); settings: luminescence, 24 h, higher = more signal, called active from +8 up or from −8 down;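 further: HEK293 cells carrying a splicing-competent luciferase reporter gene; test concentration not given here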
[5] = target: Fibroblast growth factor 10 (Homo sapiens) (UniProt O15520); experiment: FGF10 binders on small-molecule microarrays, primary screen, biochemical, small-molecule microarray, 635 nm fluorescence (AID 1102); settings: FGF10 binding, fluorescence 635 nm, higher = more signal
Fibroblast growth factor 10 (Homo sapiens), sequence (O15520 whole entry, looked up): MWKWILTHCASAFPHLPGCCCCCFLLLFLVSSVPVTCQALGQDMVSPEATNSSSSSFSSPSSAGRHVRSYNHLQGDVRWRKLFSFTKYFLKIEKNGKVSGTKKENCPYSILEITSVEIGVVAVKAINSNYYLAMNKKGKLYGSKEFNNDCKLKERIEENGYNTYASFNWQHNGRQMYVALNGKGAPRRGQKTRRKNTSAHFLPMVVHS

[6] = system: glycogen synthase kinase-3 (GSK3A per assay name; protocol says GSK3B); experiment: GSK3 binders on small-molecule microarrays, primary screen, biochemical, small-molecule microarray, 635 nm fluorescence, GSK3A (AID 1103); settings: small-molecule microarray binding, fluorescence 635 nm; higher = more signal; further: the record names both GSK3A and GSK3B
[7] = target: Epidermal growth factor receptor (Homo sapiens) (UniProt P00533); experiment: EGFR binders on small-molecule microarrays, primary screen, biochemical, small-molecule microarray, 635 nm fluorescence (AID 1104); settings: EGFR binding, higher = more signal;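 further: score merges 667 nm emission intensity with spot signal to noise over triplicate slides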
Epidermal growth factor receptor (Homo sapiens), sequence (P00533 whole entry, looked up): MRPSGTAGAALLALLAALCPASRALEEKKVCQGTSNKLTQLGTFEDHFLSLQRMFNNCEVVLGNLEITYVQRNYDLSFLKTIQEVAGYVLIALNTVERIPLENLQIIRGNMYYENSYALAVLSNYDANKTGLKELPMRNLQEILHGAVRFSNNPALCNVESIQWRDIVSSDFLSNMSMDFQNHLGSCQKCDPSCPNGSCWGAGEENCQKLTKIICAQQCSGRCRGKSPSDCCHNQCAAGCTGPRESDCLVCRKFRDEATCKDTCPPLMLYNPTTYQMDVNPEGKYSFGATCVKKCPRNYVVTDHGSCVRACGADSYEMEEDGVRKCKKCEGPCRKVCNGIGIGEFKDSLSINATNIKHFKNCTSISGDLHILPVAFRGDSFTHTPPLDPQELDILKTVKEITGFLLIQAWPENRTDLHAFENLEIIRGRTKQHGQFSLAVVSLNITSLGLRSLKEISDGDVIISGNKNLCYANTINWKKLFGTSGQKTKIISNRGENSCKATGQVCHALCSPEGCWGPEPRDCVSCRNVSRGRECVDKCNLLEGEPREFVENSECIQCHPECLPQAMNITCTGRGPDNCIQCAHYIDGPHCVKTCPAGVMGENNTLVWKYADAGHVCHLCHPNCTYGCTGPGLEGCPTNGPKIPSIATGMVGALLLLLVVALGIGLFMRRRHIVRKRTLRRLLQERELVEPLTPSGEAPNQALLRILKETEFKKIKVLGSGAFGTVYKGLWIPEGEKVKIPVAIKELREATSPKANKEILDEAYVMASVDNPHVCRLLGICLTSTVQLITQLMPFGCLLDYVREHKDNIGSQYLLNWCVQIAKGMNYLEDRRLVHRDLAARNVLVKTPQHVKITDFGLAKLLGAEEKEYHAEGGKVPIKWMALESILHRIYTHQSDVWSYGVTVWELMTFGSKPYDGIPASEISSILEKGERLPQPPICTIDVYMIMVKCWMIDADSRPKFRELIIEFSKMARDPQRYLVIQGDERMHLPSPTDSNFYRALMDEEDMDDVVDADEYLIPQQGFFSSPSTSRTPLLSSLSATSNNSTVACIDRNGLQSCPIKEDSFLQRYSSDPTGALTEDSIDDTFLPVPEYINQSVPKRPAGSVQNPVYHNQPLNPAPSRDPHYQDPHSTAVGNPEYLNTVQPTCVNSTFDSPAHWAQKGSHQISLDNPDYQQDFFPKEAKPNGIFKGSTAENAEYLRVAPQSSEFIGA

[8] = target: Follistatin-related protein 3 (Homo sapiens) (UniProt O95633); experiment: FSTL3 binders on small-molecule microarrays, primary screen, biochemical, small-molecule microarray, 635 nm fluorescence (AID 1105); settings: FSTL3 binding, higher = more signal;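 further: score merges emission near 667 nm and signal to noise per printed spot across three slides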
Follistatin-related protein 3 (Homo sapiens), sequence (O95633 whole entry, looked up): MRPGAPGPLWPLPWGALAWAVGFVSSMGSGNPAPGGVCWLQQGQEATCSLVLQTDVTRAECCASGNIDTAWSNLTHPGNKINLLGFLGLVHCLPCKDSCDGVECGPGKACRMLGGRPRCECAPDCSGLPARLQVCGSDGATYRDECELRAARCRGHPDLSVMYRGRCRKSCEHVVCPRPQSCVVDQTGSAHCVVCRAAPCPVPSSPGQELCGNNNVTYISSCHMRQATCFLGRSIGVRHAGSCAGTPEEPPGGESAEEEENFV

[9] = target: Dickkopf-related protein 1 (Homo sapiens) (UniProt O94907); experiment: DKK1 binders on small-molecule microarrays, primary screen, biochemical, small-molecule microarray, 635 nm fluorescence scan (AID 1106); settings: DKK1 binding, higher = more signal;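 further: score merges emission near 667 nm with signal to noise over three replicate slides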
Dickkopf-related protein 1 (Homo sapiens), sequence (O94907 whole entry, looked up): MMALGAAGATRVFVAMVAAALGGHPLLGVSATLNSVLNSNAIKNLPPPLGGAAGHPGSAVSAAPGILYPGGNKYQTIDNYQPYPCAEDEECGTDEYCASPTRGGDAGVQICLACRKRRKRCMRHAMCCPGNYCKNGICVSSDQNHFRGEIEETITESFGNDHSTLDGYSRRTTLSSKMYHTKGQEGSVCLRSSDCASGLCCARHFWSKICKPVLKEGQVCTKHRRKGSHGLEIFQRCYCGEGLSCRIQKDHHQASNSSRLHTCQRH

[10] = system: Inhibin beta A chain (activin A); experiment: INHBA (activin A) binders on microarrays, primary screen, biochemical, small-molecule microarray, 635 nm fluorescence scan (AID 1107); settings: small-molecule microarray binding, higher = more signal;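 further: mouse activin A protein probed at 4.33 µg/mL on printed slides; score merges bound-protein fluorescence near 667 nm with spot signal-to-noise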
[11] = system: Human papillomavirus type 1a protein E7 (residues 44-93); experiment: HPV1a E7 fragment binders on microarrays, primary screen, biochemical, small-molecule microarray, residues 44-93, 635 nm fluorescence (AID 1108); settings: small-molecule microarray binding, fluorescence 635 nm; higher = more signal;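 further: E7 fragment applied at 1 µg/mL in TBST for 1 h at 4 C; score combines spot fluorescence with its signal to noise ratio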
[12] = modulators of HCV replicon luciferase signal, primary screen, HCV replication inhibitor project, Huh7 cells, luciferase reporter (AID 1109); settings: 48 h, higher = more signal;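 further: huh7 hepatoma cells harbouring a luciferase neomycin HCV replicon reporter; luciferase luminescence as measure of HCV replicon replication; test concentration not given here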
[13] = target: Left-right determination factor 2 (Homo sapiens) (UniProt O00292); experiment: LEFTY2 binders on small-molecule microarrays, primary screen, biochemical, small-molecule microarray, 635 nm fluorescence scan (AID 1110); settings: LEFTY2 binding, higher = more signal
Left-right determination factor 2 (Homo sapiens), sequence (O00292 whole entry, looked up): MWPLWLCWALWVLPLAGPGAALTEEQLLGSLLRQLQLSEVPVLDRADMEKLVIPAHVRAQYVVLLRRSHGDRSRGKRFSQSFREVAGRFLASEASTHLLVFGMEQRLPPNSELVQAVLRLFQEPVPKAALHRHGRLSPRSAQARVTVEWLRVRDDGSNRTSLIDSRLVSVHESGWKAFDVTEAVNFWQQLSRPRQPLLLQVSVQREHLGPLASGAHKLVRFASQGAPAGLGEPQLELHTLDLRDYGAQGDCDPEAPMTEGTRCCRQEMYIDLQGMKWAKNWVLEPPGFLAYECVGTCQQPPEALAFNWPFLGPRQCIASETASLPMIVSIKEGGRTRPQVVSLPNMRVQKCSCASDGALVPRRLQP

[14] = target: Calmodulin-1 (Homo sapiens) (UniProt P0DP23); experiment: CALM1 binders on microarrays, EGTA buffer, profiling panel, biochemical, small-molecule microarray, Cy5-labelled CALM1 (AID 1111); settings: Cy5-CALM1 binding fluorescence, higher = more signal;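 further: labelled calmodulin applied in Tris saline Tween buffer holding calcium plus EGTA and DTT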
[15] = target: Calmodulin-1 (Homo sapiens) (UniProt P0DP23); experiment: calcium-bound CALM1 binders on microarrays, profiling panel, artefact control for SMM control-protein annotation, biochemical, small-molecule microarray, Cy5-labelled CALM1, plus calcium (AID 1112); settings: Cy5-CALM1 binding fluorescence, higher = more signal;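 further: score merges spot fluorescence with signal to noise from triplicate slides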
[16] = small-molecule microarray binders of probe aWnt5a, primary screen, biochemical, biotinylated probe, 635/667 nm fluorescence (AID 1113); settings: higher = more signal;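 further: score merges 667 nm fluorescence intensity with signal-to-noise per printed feature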
[17] = small-molecule microarray binders of probe aShh, primary screen, biochemical, biotinylated probe, 635/667 nm fluorescence (AID 1114); settings: higher = more signal;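 further: probe is biotin-labelled aShh protein from a stem cell growth factor screen; measures binding of labelled protein to compounds printed on the slide; score merges feature fluorescence at 667 nm with signal-to-noise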
[18] = small-molecule microarray binders of probe aNog, primary screen, biochemical, biotinylated probe, 635/667 nm fluorescence (AID 1115); settings: higher = more signal;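 further: probe is biotinylated aNog protein used at 0.15 µg/mL for 1 h at 4 C; z-score combines 667 nm fluorescence of each spot with its signal to noise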
[19] = target: Torsin-1A-interacting protein 1 (Homo sapiens) (UniProt Q5JTV8); experiment: LAP1 binders from COS7 cell lysate, primary screen, small-molecule microarray, 635/667 nm fluorescence (AID 1116); settings: COS7-hLAP1 lysate binding, 635 nm fluorescence, higher = more signal
Torsin-1A-interacting protein 1 (Homo sapiens), sequence (Q5JTV8 whole entry, looked up): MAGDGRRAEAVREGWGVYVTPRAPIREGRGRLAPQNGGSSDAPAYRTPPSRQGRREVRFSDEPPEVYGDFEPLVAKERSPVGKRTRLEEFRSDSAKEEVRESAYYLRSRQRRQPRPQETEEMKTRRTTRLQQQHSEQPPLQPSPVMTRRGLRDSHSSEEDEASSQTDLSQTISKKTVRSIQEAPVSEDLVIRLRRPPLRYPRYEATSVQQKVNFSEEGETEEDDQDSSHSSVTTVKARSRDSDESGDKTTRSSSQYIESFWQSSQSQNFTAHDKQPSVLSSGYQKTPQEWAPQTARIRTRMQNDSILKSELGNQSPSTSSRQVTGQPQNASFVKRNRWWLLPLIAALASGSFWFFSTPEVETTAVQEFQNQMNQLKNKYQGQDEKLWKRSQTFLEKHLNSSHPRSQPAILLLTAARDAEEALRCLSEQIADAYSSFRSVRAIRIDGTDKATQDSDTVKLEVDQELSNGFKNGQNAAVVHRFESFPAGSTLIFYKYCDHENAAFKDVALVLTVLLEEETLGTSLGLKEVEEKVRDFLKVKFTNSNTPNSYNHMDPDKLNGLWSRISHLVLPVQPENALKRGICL

[20] = target: Alpha-bungarotoxin (Bungarus multicinctus) (UniProt P60615); experiment: alpha-bungarotoxin binders on microarray, profiling panel, artefact control for SMM control protein annotation, biochemical, small-molecule microarray, Alexa647 label, 635/667 nm fluorescence (AID 1117); settings: alpha-BTX-A647 binding fluorescence, higher = more signal
Alpha-bungarotoxin (Bungarus multicinctus), sequence (P60615 whole entry, looked up): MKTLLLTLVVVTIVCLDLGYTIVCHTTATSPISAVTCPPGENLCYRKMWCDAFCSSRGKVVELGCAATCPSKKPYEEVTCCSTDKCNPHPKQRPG

Row | Compound | composite z-score [1] | composite z-score [2] | composite z-score [3] | z-score [4] | composite z-score [5] | composite z-score [6] | composite z-score [7] | composite z-score [8] | composite z-score [9] | composite z-score [10] | composite z-score [11] | z-score [12] | composite z-score [13] | composite z-score [14] | composite z-score [15] | composite z-score [16] | composite z-score [17] | composite z-score [18] | composite z-score [19] | composite z-score [20]
1 | COCCOC(=O)N1C(=O)[C@@]2(c3cc(C#CCNC(N)=O)ccc31)[C@H](c1ccc(OCCO)cc1)N1[C@H](c3ccccc3)[C@H](c3ccccc3)OC(=O)[C@H]1[C@@H]2C(=O)N1CCN(c2ncccn2)CC1 | 0.832 | 0.46 | 0.978 | -0.37 (inactive) | 1.25 | 0.824 | 0.612 | 1.3 | 0.564 | 1.46 | 1.23 | -0.0743 | 0.93 | 0.515 | 0.53 | 0.0657 | -0.138 | -0.0724 | 0.895 | 0.505
2 | CN1C(=O)C2C=CC(C(O)C3CCCCC3)N(N(c3ccccc3)c3ccccc3)C2C1=O (stereo not given) | -0.941 | 0.993 | 0.895 | 1.12 (inactive) | 0.189 | -1.14 | -1.34 | -1.14 | -1.28 | 1.48 | -1.93 | -0.15 | -0.939 | 0.142 | 0.405 | 0.204 | 0.117 | 0.0294 | 0.0416 | -0.232
3 | COC(=O)[C@@]1(Cc2ccc(F)cc2)[C@H]2c3cc(C(=O)N4CCCC4)n(Cc4ccccc4)c3C[C@H]2CN1C(=O)c1ccccc1 | 0.122 | 0.411 | 1.28 | -2.67 (inactive) | 0.674 | 0.376 | 0.231 | 0.761 | -0.401 | 0.628 | 1.07 | -2.41 | -0.253 | 1.98 | 0.666 | -0.0843 | -0.367 | -0.357 | 1.56 | 0.657
4 | C=C[C@H](C)[C@H](OC(=O)Nc1ccc(SC)cc1)c1ccc(O)c2ccccc12 | 0.454 | -0.579 | -0.121 | -2.12 (inactive) | 0.0716 | -0.266 | -0.0236 | 0.284 | 0.159 | 0.289 | -1.97 | -0.766 | -0.256 | -0.413 | 0.273 | -0.325 | 0.0952 | -0.383 | -0.0193 | -0.385
5 | O=C(CS)NCCCCCNC(=O)[C@@H]1C[C@@H]2C(=O)N3CCC[C@H]3C(=O)N2[C@@H]1c1ccc(O)cc1 | 0.847 | 0.233 | 0.61 | 0.466 (inactive) | 0.598 | 1.14 | 0.128 | 0.0144 | 0.219 | 0.0603 | 0.922 | 0.0311 | 0.0978 | 0.195 | 0.194 | -0.0758 | 0.499 | -0.152 | 0.375 | 0.542
